The values that follow come from article PMC5540273 (PLoS ONE, 2017).

One assay concerns T1, GRK3.
T1 construct: gene ADRBK2

The subject of a further assay is T2, ERK2.
T2 construct: gene MAPK1

Another assay has as its system T3, ERK3.
T3 construct: gene MAPK6

Another assay relates to T4, ERK4.
T4 construct: gene MAPK4

The next assay relates to T5, HASPIN.
T5 construct: gene GSG2

A further assay relates to T6, IKK-beta.
T6 construct: gene IKBKB

In a further assay the test system is T7, IKK-epsilon.
T7 construct: gene IKBKE

SMILES strings stand for the structures.
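Also: kd values determined as follow-up on hits from a single-replicate KINOMEscan panel screen.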

For the molecule `CS(=O)(=O)CCNCc1nc(-c2ccc3ncnc(Nc4ccc5c(cnn5Cc5ccccc5)c4)c3c2)cs1.Cl.Cl` [GW569716], the Kd with ERBB3 turned out to be 0.069 µM; in the assay on ERBB4 it was 0.0082 µM.

As to `CS(=O)(=O)CCNCc1nc(-c2ccc3ncnc(Nc4ccc(OCc5ccccc5)c(Cl)c4)c3c2)cs1.Cl` [GW582764], the results for the Kd in the assay on ERBB4 and in the assay on GRK3 were 0.069 µM and over 10 µM, respectively.

Molecule `Cc1ccc(-c2nc(Nc3ccncc3)c3ccccc3n2)s1` [GSK189015] displayed a Kd with ERK2 of over 10 µM.

With `CC(=O)c1c(C)c2cnc(Nc3ccc(N4CCNCC4)cn3)nc2n(C2CCCC2)c1=O`, the Kd with ERK3 is over 10 µM.

In the case of `CCn1c(-c2c(N)noc2C)nc2cnccc21` [SB-737856], in the assay on ERK3, the Kd is over 10 µM.

For `Cc1nccc(-c2c(-c3ccc(F)cc3)ncn2CCCN2CCOCC2)n1.Cl` [SB-282975], the Kd in the assay on ERK4 was over 10 µM.

Turning to `Cc1c(Cn2c3ccccc3n3c(=O)cc(N4CCOCC4)nc23)cccc1C(F)(F)F` [GSK2306394], the Kd in the assay on ERK4 is over 10 µM.

In the assay on FLT3-autoinhibited, `Cn1cnc2c(N)ncnc21` [SKF-97623] had a Kd of over 10 µM.

With `CS(=O)(=O)Cc1ccc(Nc2nccc(-c3c(-c4cccc(NC(=O)C5CCCCC5)c4)nn4ncccc34)n2)cc1` [GSK350559], binding with FLT3 was characterised by a dissociation constant (Kd) of 0.074 µM.

`O=C(Nc1n[nH]c2nc(-c3cccs3)c(Br)cc12)C1CC1` [SB-735297] yielded a Kd in the assay on FLT3 of 0.15 µM.

Consider `Cn1cncc1C(=O)NC1CCN(c2ccnc(Nc3ccc(F)cc3)n2)C1` (centres unmarked) [GSK1379717], for which, in the assay on FLT4, the Kd was over 10 µM.

`CNc1nc(-c2ccc3c(N)n[nH]c3c2)cc(N2C[C@@H](C(=O)Nc3ccccc3)CC[C@H]2C)n1` [GSK2298859] showed a Kd with GRK1 of over 10 µM.

Turning to `COC(=O)C(Cc1ccccc1)NC(=O)NC1CCN(c2ccnc(Nc3ccc(F)cc3)n2)C1` (centres unmarked) [GSK1379714], in the assay on GRK1, the Kd was over 10 µM.

For `CC(C)c1cc(-c2ccc3c(N)n[nH]c3c2)nc(N)n1` [GSK2250882], the Kd in the assay on HASPIN amounted to 0.2 µM.

`COc1cccc(NC(=O)Nc2ccc(C)c(-c3ccc(C(=O)Nc4ccncc4)cc3)c2)c1` [GSK1398474] registered a dissociation constant (Kd) with IKK-beta of over 10 µM.

With `FC(F)(F)c1ccccc1-c1cc(-c2c[nH]nc2-c2ccccn2)ccn1` [GW679396], the Kd with IKK-epsilon was over 10 µM.

For the molecule `COc1ccc(Nc2nccc(N3CCC(NC(=O)C(C)c4ccc(Cl)cc4)CC3)n2)cc1` (centres unmarked) [GSK1379812], the Kd with IKK-epsilon is over 10 µM.

Consider `Cl.Cl.Cl.N#Cc1ccc(CCNc2nccc(-c3cccc(CN4CCNCC4)c3)n2)cc1` [GSK2137462], for which, in the assay with INSR, the Kd is over 10 µM.

As usually defined, the Kd is the concentration at which binding is half-saturated. Lower therefore signals higher affinity.
